Numbering of substitutions follows the chain as printed.
B1: GCATCCTG (ssRNA)
RNA 1: GAGUUCUACAGUCCGACGAUCCCAACGCAUCCUGCACCUGGAAUUCUCGGGUGCCAA
RNA 2: UGGAGUGUGACAAUGGUGUUUG
DNA 1: GATCGTCGGACTGTAGAACTC
DNA 2: TTGGCACCCGAGAATTCCA
modifications: constant regions annealed to DNA blockers; guide miR-122 5' phosphate
B2: ATACCTTA (ssRNA)
RNA 1: B1 RNA 1 with G27A, C28U, U30C, C32U, G34A
RNA 2: UGGAGUGUGACAAUGGUGUUUG
DNA 1: GATCGTCGGACTGTAGAACTC
DNA 2: TTGGCACCCGAGAATTCCA
modifications: constant regions annealed to DNA blockers; guide miR-122 5' phosphate
B3: ACGCTTTG (ssRNA)
RNA 1: B1 RNA 1 with G27A, A29G, U30C, C31U, C32U
RNA 2: UGGAGUGUGACAAUGGUGUUUG
DNA 1: GATCGTCGGACTGTAGAACTC
DNA 2: TTGGCACCCGAGAATTCCA
modifications: constant regions annealed to DNA blockers; guide miR-122 5' phosphate
B4: GTGTTCTA (ssRNA)
RNA 1: B1 RNA 1 with C28U, A29G, C31U, G34A
RNA 2: UGGAGUGUGACAAUGGUGUUUG
DNA 1: GATCGTCGGACTGTAGAACTC
DNA 2: TTGGCACCCGAGAATTCCA
modifications: constant regions annealed to DNA blockers; guide miR-122 5' phosphate
B5: GCATTCTG (ssRNA)
RNA 1: B1 RNA 1 with C31U
RNA 2: UGGAGUGUGACAAUGGUGUUUG
DNA 1: GATCGTCGGACTGTAGAACTC
DNA 2: TTGGCACCCGAGAATTCCA
modifications: constant regions annealed to DNA blockers; guide miR-122 5' phosphate
B6: ATACCTTG (ssRNA)
RNA 1: B1 RNA 1 with G27A, C28U, U30C, C32U
RNA 2: UGGAGUGUGACAAUGGUGUUUG
DNA 1: GATCGTCGGACTGTAGAACTC
DNA 2: TTGGCACCCGAGAATTCCA
modifications: constant regions annealed to DNA blockers; guide miR-122 5' phosphate
B7: ATATTTCG (ssRNA)
RNA 1: B1 RNA 1 with G27A, C28U, C31U, C32U, U33C
RNA 2: UGGAGUGUGACAAUGGUGUUUG
DNA 1: GATCGTCGGACTGTAGAACTC
DNA 2: TTGGCACCCGAGAATTCCA
modifications: constant regions annealed to DNA blockers; guide miR-122 5' phosphate
B8: GTATTTCG (ssRNA)
RNA 1: B1 RNA 1 with C28U, C31U, C32U, U33C
RNA 2: UGGAGUGUGACAAUGGUGUUUG
DNA 1: GATCGTCGGACTGTAGAACTC
DNA 2: TTGGCACCCGAGAATTCCA
modifications: constant regions annealed to DNA blockers; guide miR-122 5' phosphate
B9: GTGTTTCG (ssRNA)
RNA 1: B1 RNA 1 with C28U, A29G, C31U, C32U, U33C
RNA 2: UGGAGUGUGACAAUGGUGUUUG
DNA 1: GATCGTCGGACTGTAGAACTC
DNA 2: TTGGCACCCGAGAATTCCA
modifications: constant regions annealed to DNA blockers; guide miR-122 5' phosphate
B10: GTATCTTA (ssRNA)
RNA 1: B1 RNA 1 with C28U, C32U, G34A
RNA 2: UGGAGUGUGACAAUGGUGUUUG
DNA 1: GATCGTCGGACTGTAGAACTC
DNA 2: TTGGCACCCGAGAATTCCA
modifications: constant regions annealed to DNA blockers; guide miR-122 5' phosphate
B11: GTACCTTA (ssRNA)
RNA 1: B1 RNA 1 with C28U, U30C, C32U, G34A
RNA 2: UGGAGUGUGACAAUGGUGUUUG
DNA 1: GATCGTCGGACTGTAGAACTC
DNA 2: TTGGCACCCGAGAATTCCA
modifications: constant regions annealed to DNA blockers; guide miR-122 5' phosphate

Columns and labels:
Experiment in all cases: RNA Bind-n-Seq (nitrocellulose filter binding and sequencing); miR-122 guide loaded in AGO2; 60 min incubation; 30 mM Tris pH 8.0, 100 mM potassium acetate, 2 mM magnesium acetate, 0.5 mM TCEP, 0.005% NP-40, 0.01 mg/ml yeast tRNA; 3 nM AGO2-miR-122, 100 nM RNA library; 60; high values mean tight binding
Settings in all cases: protein: recombinant; tags: His6 (N-terminal, pFastBac HTA)
[1] = biological target: AGO2 L192P (Homo sapiens, UniProt Q9UKV8 1-859, L192P;S387D;S824A;S828D;S831D;S834A)
Chain of AGO2 L192P (Q9UKV8 whole entry L192P/S387D/S824A/S828D/S831D/S834A): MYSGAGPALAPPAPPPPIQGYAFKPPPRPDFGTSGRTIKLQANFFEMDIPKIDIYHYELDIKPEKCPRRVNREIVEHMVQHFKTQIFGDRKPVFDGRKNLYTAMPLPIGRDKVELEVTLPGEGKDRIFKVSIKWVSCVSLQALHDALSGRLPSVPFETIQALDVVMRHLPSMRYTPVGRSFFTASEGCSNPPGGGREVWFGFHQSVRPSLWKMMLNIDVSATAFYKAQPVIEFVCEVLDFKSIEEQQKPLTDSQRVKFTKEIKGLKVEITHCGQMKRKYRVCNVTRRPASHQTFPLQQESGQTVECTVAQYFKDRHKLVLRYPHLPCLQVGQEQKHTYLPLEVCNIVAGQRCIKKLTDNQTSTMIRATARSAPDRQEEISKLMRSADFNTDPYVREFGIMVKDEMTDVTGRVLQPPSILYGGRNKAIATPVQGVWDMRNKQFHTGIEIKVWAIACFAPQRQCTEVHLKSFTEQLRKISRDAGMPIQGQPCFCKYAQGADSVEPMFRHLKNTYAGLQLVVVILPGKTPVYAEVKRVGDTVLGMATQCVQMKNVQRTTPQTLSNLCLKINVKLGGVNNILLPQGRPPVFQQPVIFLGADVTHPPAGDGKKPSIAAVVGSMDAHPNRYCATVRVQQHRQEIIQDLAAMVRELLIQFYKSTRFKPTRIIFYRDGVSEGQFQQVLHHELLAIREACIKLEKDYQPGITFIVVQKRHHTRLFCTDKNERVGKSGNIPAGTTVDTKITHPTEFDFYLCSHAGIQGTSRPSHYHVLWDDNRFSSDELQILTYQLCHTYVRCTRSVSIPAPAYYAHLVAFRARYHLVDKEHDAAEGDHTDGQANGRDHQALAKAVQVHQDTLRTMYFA
Procedure, shortened: (§1)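 His-tagged AGO2 was expressed in Sf9 insect cells by baculovirus, loaded with a synthetic guide RNA, and purified by Ni-NTA and a biotinylated capture oligo. Bound RNA was extracted, reverse-transcribed, barcode-amplified and Illumina-sequenced. Fold enrichment is each sequence's read fraction divided by its input-library read fraction.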

[2] = biological target: AGO2 A367P (Homo sapiens, UniProt Q9UKV8 1-859, A367P;S387D;S824A;S828D;S831D;S834A)
Chain of AGO2 A367P (Q9UKV8 whole entry A367P/S387D/S824A/S828D/S831D/S834A): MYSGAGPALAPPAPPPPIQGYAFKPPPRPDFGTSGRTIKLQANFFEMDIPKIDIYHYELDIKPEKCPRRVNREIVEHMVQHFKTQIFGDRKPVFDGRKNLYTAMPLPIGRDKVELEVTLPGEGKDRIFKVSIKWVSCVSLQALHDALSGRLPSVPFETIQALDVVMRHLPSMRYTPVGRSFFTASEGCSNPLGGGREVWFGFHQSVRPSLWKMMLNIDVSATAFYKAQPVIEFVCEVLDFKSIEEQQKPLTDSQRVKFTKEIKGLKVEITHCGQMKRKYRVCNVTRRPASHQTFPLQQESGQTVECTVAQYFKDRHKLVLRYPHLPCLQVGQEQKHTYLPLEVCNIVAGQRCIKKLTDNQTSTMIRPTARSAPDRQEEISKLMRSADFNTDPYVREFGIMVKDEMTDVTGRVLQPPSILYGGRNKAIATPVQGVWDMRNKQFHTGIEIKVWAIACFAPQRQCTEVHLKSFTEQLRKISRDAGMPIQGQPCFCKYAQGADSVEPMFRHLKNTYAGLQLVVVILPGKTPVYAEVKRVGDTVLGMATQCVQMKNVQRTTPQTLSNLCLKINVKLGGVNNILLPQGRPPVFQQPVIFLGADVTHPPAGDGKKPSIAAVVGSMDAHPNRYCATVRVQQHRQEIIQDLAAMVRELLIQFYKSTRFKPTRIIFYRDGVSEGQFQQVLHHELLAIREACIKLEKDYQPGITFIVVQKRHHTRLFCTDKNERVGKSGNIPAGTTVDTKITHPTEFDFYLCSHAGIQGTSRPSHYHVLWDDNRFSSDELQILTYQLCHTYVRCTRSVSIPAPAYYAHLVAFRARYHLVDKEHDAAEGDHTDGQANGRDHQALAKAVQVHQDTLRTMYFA
Procedure, shortened: as §1

[3] = biological target: AGO2 T357M (Homo sapiens, UniProt Q9UKV8 1-859, T357M;S387D;S824A;S828D;S831D;S834A)
Chain of AGO2 T357M (Q9UKV8 whole entry T357M/S387D/S824A/S828D/S831D/S834A): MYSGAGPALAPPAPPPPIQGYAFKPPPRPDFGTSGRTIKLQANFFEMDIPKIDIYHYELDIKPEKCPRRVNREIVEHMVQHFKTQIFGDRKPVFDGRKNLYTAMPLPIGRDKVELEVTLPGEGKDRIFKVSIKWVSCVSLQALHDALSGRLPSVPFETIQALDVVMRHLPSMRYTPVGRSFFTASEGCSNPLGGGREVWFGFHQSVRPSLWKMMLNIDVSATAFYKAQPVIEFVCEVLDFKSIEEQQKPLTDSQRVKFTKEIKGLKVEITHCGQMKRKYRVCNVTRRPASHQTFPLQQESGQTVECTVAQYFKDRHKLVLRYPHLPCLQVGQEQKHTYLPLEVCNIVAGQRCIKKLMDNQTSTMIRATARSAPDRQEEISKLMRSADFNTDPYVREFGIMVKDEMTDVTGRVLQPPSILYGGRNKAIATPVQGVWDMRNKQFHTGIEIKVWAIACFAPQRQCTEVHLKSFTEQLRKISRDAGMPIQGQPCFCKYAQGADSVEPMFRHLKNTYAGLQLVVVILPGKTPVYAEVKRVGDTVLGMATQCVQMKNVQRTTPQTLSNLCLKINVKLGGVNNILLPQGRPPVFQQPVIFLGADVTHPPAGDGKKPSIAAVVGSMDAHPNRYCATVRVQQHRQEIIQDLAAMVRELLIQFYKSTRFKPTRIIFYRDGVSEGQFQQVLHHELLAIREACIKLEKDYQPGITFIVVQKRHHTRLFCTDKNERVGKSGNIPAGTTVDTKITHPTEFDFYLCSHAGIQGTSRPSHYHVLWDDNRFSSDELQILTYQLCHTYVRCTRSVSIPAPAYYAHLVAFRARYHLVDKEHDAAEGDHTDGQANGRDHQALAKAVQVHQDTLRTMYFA
Procedure, shortened: as §1

Row | Binder | binding signal [1] | binding signal [2] | binding signal [3]
1 | B1 | 0.336 fold enrichment over input | 0.13 fold enrichment over input | 0.437 fold enrichment over input
2 | B2 | 0.475 fold enrichment over input | 0.166 fold enrichment over input | 0.561 fold enrichment over input
3 | B3 | 0.36 fold enrichment over input | 0.134 fold enrichment over input | 0.52 fold enrichment over input
4 | B4 | 0.435 fold enrichment over input | 0.156 fold enrichment over input | 0.531 fold enrichment over input
5 | B5 | 0.359 fold enrichment over input | 0.137 fold enrichment over input | 0.44 fold enrichment over input
6 | B6 | 0.418 fold enrichment over input | 0.125 fold enrichment over input | 0.573 fold enrichment over input
7 | B7 | 0.414 fold enrichment over input | 0.135 fold enrichment over input | 0.6 fold enrichment over input
8 | B8 | 0.381 fold enrichment over input | 0.127 fold enrichment over input | 0.515 fold enrichment over input
9 | B9 | 0.36 fold enrichment over input | 0.133 fold enrichment over input | 0.483 fold enrichment over input
10 | B10 | 0.457 fold enrichment over input | 0.174 fold enrichment over input | 0.596 fold enrichment over input
11 | B11 | 0.445 fold enrichment over input | 0.167 fold enrichment over input | 0.599 fold enrichment over input

— publication PMC12529666, “Dysregulation of AGO2-miRNA dynamics underlies the AGO2-associated Lessel–Kreienkamp syndrome”
